Test results: paper PMC5540273 (PLoS ONE, 2017)

Key:
Details in all cases: concentration: 1 μM, replicates: in singlicate; n = 1
PRKX = system: PRKX
PRP4 = system: PRP4
PYK2 = system: T1, PYK2
T1 construct: gene PTK2B

QSK = system: QSK
RAF1 = system: RAF1
RET = system: RET
RIOK1 = system: RIOK1
RIOK2 = system: RIOK2
RIOK3 = system: RIOK3
RIPK1 = system: RIPK1
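Note: KINOMEscan kinase panel screen.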

Cc1c(Cn2c(C)nn3c(=O)cc(N4CCO[C@H](C)C4)nc23)cccc1C(F)(F)F [GSK2373690]
%Inh (PRKX): 29%
%Inh (PRP4): 26%
%Inh (PYK2): 1%
%Inh (QSK): 14%
%Inh (RAF1): 19%
%Inh (RET): 6%
%Inh (RIOK1): 15%
%Inh (RIOK2): 17%
%Inh (RIOK3): 27%
%Inh (RIPK1): 1%

COc1cc2ncn(-c3cc(OCc4ccc(S(C)(=O)=O)cc4)c(C(N)=O)s3)c2cc1OC [GW869979]
%Inh (PRKX): 0%
%Inh (PRP4): 0%
%Inh (PYK2): 0%
%Inh (QSK): 27%
%Inh (RAF1): 0%
%Inh (RET): 26%
%Inh (RIOK1): 0%
%Inh (RIOK2): 8%
%Inh (RIOK3): 0%
%Inh (RIPK1): 18%

FC(F)(F)c1ccc(-c2ncn(CCCN3CCOCC3)c2-c2ccncc2)cc1 [SB-217780]
%Inh (PRKX): 14%
%Inh (PRP4): 0%
%Inh (PYK2): 34%
%Inh (QSK): 0%
%Inh (RAF1): 0%
%Inh (RET): 20%
%Inh (RIOK1): 47%
%Inh (RIOK2): 5%
%Inh (RIOK3): 50%
%Inh (RIPK1): 0%

O=C(Nc1ccc2c(c1)OCO2)NC1CCN(c2ccnc(NCc3ccc(F)cc3)n2)CC1 [GSK1379859]
%Inh (PRKX): 3%
%Inh (PRP4): 0%
%Inh (PYK2): 0%
%Inh (QSK): 0%
%Inh (RAF1): 3%
%Inh (RET): 21%
%Inh (RIOK1): 33%
%Inh (RIOK2): 0%
%Inh (RIOK3): 30%
%Inh (RIPK1): 17%
